Experimental data: PubChem BioAssay AID1240 (Sanford-Burnham Center for Chemical Genomics, 2008)
About 800 (1.6%) of roughly 50,000 compounds showed an effect of 50% or more. The list comes from a sample in which strong results are over-represented; it also holds similar structures and randomly drawn compounds.

The compounds below were run against Bcl-2-like protein 10 (Homo sapiens) (UniProt Q9HD36) (assay: TR3 peptide-Bcl-B binding displacers, biochemical primary FP assay, phenotype converters (AID 1240;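 note: 0% = Bcl-B with tracer peptide and DMSO and 100% = tracer peptide lacking Bcl-B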)). Conditions: GST-Bcl-B / FITC-TR3 peptide fluorescence polarization; stronger effect = higher value; compound at 3.75 mg/L.
Chain of Bcl-2-like protein 10 (Homo sapiens) (Q9HD36 whole entry, looked up): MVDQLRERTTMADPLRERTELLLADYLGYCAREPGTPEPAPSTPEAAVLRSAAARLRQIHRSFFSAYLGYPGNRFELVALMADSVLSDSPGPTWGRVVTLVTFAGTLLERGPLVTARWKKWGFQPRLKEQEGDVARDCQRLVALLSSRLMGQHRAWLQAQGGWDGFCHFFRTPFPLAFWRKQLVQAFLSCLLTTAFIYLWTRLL
Work on O=C(Nc1ccccc1[N+](=O)[O-])c1ccccc1Cl yielded a displacement of 8.4%. Work on O=C1c2cccc3c(N4CCNCC4)ccc(c23)C(=O)N1c1ccc(Cl)cc1 yielded a displacement of 101%. Compound CC1(C)Nc2ccccc2N(CCC(=O)N2CCOCC2)C1=O has a displacement of 9%. CCn1c(O)c(/C=N/N=C2CCCC2)c2ccc(C3=NNC(=O)CC3)cc21 gave a displacement of 45.9%. Compound O=C(N1CCOCC1)n1nnc2ccccc21 has a displacement of 13.2%. Compound Cc1cccc(NC(=O)C(=O)NCc2ccco2)c1C has a displacement of 11%. Cc1ccc(-n2nc3ccc(NC(=O)c4ccco4)cc3n2)cc1 showed a displacement of 49.3%. In the case of Cc1ccc(/C=C(\C#N)c2nc3ccccc3s2)cc1, the displacement is reported as 88.3%. COc1ccc(/C=C/C(=O)c2ccc(Br)cc2)cc1[N+](=O)[O-] gave a displacement of 12.9%. For Cc1ccc2nc(/C(C#N)=C\c3ccc(Br)cc3)[nH]c2c1, the displacement was 136%. Work on CCOC(=O)C1=C(C)N=c2s/c(=C\c3cn(C)c4ccccc34)c(=O)n2C1c1cccs1 (configuration not stated) yielded a displacement of 11.5%. With O=c1/c(=C\c2ccc(OCc3cccc4ccccc34)cc2)sc2nc3ccccc3n12 the displacement was 11.6%. Cc1cc(NC(=O)CCN2C(=O)/C(=C/c3ccccc3)SC2=S)no1 showed a displacement of 5.3%. O=C1c2ccccc2-c2onc3ccc(NC4CCCCC4)c1c23 was tested, and the displacement was 59.4%. For CC1CCN(C(=O)CN(c2cccc([N+](=O)[O-])c2)S(=O)(=O)c2ccccc2)CC1, the displacement was 3.3%. N#C/C(=C/c1ccccc1)C(=O)Nc1ccc(Cl)c(Cl)c1 was tested, and the displacement was 1.5%. O=C1CS/C(=N/N=C/c2ccc(-c3ccc([N+](=O)[O-])cc3)o2)N1 showed a displacement of 41.1%. CCOc1ccc2oc(-c3ccccc3)c(C(=O)O)c2c1 showed a displacement of 5.4%. C=C(C)CSc1nc2sc3c(c2c(=O)n1CC(=C)C)CC(C)(C)OC3 showed a displacement of -10.4%. With CCOC(=O)C1=C(O)/C(=C/c2ccc(Cl)cc2)SC1=Nc1ccc(C)cc1 the displacement was 5.9%. Compound Clc1ccc(CN2CCN(/N=C/c3ccc(Br)s3)CC2)cc1 has a displacement of 14.6%. Work on COc1ccc(CNC(=O)CN(c2c(C)n(C)n(-c3ccccc3)c2=O)S(=O)(=O)c2ccccc2)cc1 yielded a displacement of -6.2%. In the case of Cc1ccc(OCCNc2cc(Cl)ccc2[N+](=O)[O-])cc1C, the displacement is reported as 0.6%. Compound Cc1ccc(NC(=O)/C=C/C(=O)c2ccccc2)cc1 has a displacement of 54.6%. O=c1oc(-c2ccco2)nc2cc(Cl)ccc12 was tested, and the displacement was 56%. With O=c1/c(=C\c2ccc(OS(=O)(=O)c3cccc([N+](=O)[O-])c3)cc2)sc2nc3ccccc3n12 the displacement was -6.5%. CC(C)(CN1CCOCC1)NS(=O)(=O)c1ccc(Cl)cc1 was tested, and the displacement was 7.4%. O=c1nc(/C=C/c2cc3c(cc2[N+](=O)[O-])OCO3)cc(C(F)(F)F)[nH]1 gave a displacement of 30.4%. For Cc1ccc(S(=O)(=O)N/N=C/c2ccc(-c3ccc([N+](=O)[O-])cc3Br)o2)cc1, the displacement was 2.5%. With Cc1ccc(N(CC(=O)NC(C)c2ccccc2)S(C)(=O)=O)cc1Cl (configuration not stated) the displacement was -1.3%. Cc1cc(-n2c(C)cc(C=O)c2C)ccc1I gave a displacement of -15.5%. In the case of COc1cc(C=C2C(=O)c3ccccc3C2=O)ccc1OCc1ccc(I)cc1, the displacement is reported as -11.5%.
